Measurements reported in PubChem BioAssay (EPA / NIEHS).
Calls of active or inactive are those of the source. The calls were made as follows: active = hit-call score of the fitted dose curve at least 0.9, where 1 is the maximum; inactive = score below 0.9.

Key:
[1] = ATG_GLI_CIS: Attagene CIS-FACTORIAL HepG2 Assay for human Zinc Finger Protein GLI1 (AID 2282945); conditions: HepG2, Attagene cis-factorial reporter mRNA, GLI element; actives raise or lower the signal
In short: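 Transiently transfected HepG2 cells report endogenous transcription factor activity via cis-element-driven reporter units. After 24 h compound exposure, reporter mRNA was measured by RT-PCR with capillary electrophoresis; bidirectional fitting against DMSO baseline.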

[2] = target: Bile acid receptor (Homo sapiens) (UniProt Q96RI1); assay: ATG_IR1_CIS: Attagene CIS-FACTORIAL HepG2 Assay for human Nuclear Receptor Subfamily 1 Group H Member 4 (NR1H4), IR1 submotif (AID 2282946); conditions: IR1 reporter transcription, actives raise or lower the signal
In short: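 Fluorescence of capillary-separated, HpaI-digested RT-PCR reporter products gave IR1-element mRNA induction in HepG2 cells 24 h after dosing. Endogenous transcription factors drove the cis-regulated reporters; activity was fitted bidirectionally against DMSO.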

[3] = ATG_ISRE_CIS: Attagene CIS-FACTORIAL HepG2 Assay for human Interferon Regulatory Factor 1 (IRF1) binding to an Interferon-Stimulated Response Element (ISRE) (AID 2282948); conditions: HepG2 ISRE cis-reporter (Attagene), mRNA transcription readout; actives raise or lower the signal
In short: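 Uses HepG2 liver cells transfected with cis-regulated reporters and measures mRNA 24 h post-dosing through RT-PCR, primer-extension labelling and capillary electrophoresis, with DMSO as negative control.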

[4] = ATG_M_32_CIS: Attagene CIS-FACTORIAL HepG2 Assay for M32 Transcription Factor (Internal Marker) (AID 2282949); conditions: HepG2 Attagene cis-factorial M32 reporter, mRNA; actives raise or lower the signal;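 also: background control marker of the multiplexed CIS panel rather than a real target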
In short: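 Transient MRTU transfection of HepG2; 24 h compound treatment; TriZol RNA, oligo(dT) RT, reporter PCR, 6-FAM primer extension, HpaI cut, CE. Gain/loss of signal vs DMSO.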

[5] = ATG_M_06_CIS: Attagene CIS-FACTORIAL HepG2 Assay for M06 Transcription Factor (Internal Marker) (AID 2282950); conditions: HepG2 Attagene CIS-FACTORIAL M06 internal marker reporter; actives raise or lower the signal
In short: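 Terse: HepG2, transient MRTU transfection (FuGene 6), 24 h dosing; total RNA, oligo(dT) RT, PCR, FAM label, HpaI cut, capillary electrophoresis; bidirectional fit vs DMSO baseline; background-control endpoint.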

[6] = target: Hypoxia-inducible factor 1-alpha (Homo sapiens) (UniProt Q16665); assay: ATG_HIF1a_CIS: Attagene CIS-FACTORIAL HepG2 Assay for human Hypoxia Inducible Factor 1 (HIF1A) (AID 2282951); conditions: HepG2 Attagene cis-factorial HIF1a reporter transcription; actives raise or lower the signal
In short: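 HepG2, transient cis-reporter library, 24 h dosing. RNA → RT (oligo dT) → PCR → 6-FAM primer extension → HpaI → CE. Bidirectional curve fit vs DMSO.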

[7] = target: Hepatocyte nuclear factor 6 (Homo sapiens) (UniProt Q9UBC0); assay: ATG_HNF6_CIS: Attagene CIS-FACTORIAL HepG2 Assay for human Hepatocyte Nuclear Factor 6 (HNF6) (AID 2282952); conditions: HepG2 Attagene cis-factorial HNF6 reporter transcription; actives raise or lower the signal
In short: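 Using cis-element reporters in HepG2 liver cells, the assay tracks endogenous factor-driven transcription 24 h post-dosing. Signal comes from 6-FAM-labelled, HpaI-digested RT-PCR fragments, with gain or loss scored against DMSO.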

[8] = target: Heat shock factor protein 1 (Homo sapiens) (UniProt Q00613); assay: ATG_HSE_CIS: Attagene CIS-FACTORIAL HepG2 Assay for human Heat Shock Transcription Factor 1 (HSE) (AID 2282953); conditions: HepG2 HSE cis-reporter, Attagene RNA transcription; actives raise or lower the signal
In short: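 Read-out: fluorescence of reporter-specific RT-PCR fragments separated by capillary electrophoresis. HepG2 carrying transfected cis-element reporter units; 24 h dosing; activity fitted in both directions relative to DMSO baseline.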

[9] = ATG_MRE_CIS: Attagene CIS-FACTORIAL HepG2 Assay for human Metal Responsive Element (MRE) (AID 2282954); conditions: HepG2 MRE cis-reporter transcription, Attagene multiplex; actives raise or lower the signal
In short: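 RT-PCR/capillary electrophoresis readout of reporter mRNA, 24 h post-dosing, in HepG2 cells transfected with multiplexed cis-regulated reporter constructs. Gain or loss of signal fitted bidirectionally against DMSO baseline.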

[10] = ATG_GRE_CIS: Attagene CIS-FACTORIAL HepG2 Assay for human Glucocorticoid Response Elements (GRE) (AID 2282947); conditions: HepG2 GRE cis-reporter, Attagene multiplex mRNA; actives raise or lower the signal
In short: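 Read-out: fluorescent reporter-transcript fragments separated by capillary electrophoresis after RT-PCR. Transiently transfected HepG2 cells carrying cis-element-driven reporter units were dosed for 24 h; gain or loss of signal fitted against DMSO control.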

Chain of Hypoxia-inducible factor 1-alpha (Homo sapiens) (Q16665 whole entry, looked up): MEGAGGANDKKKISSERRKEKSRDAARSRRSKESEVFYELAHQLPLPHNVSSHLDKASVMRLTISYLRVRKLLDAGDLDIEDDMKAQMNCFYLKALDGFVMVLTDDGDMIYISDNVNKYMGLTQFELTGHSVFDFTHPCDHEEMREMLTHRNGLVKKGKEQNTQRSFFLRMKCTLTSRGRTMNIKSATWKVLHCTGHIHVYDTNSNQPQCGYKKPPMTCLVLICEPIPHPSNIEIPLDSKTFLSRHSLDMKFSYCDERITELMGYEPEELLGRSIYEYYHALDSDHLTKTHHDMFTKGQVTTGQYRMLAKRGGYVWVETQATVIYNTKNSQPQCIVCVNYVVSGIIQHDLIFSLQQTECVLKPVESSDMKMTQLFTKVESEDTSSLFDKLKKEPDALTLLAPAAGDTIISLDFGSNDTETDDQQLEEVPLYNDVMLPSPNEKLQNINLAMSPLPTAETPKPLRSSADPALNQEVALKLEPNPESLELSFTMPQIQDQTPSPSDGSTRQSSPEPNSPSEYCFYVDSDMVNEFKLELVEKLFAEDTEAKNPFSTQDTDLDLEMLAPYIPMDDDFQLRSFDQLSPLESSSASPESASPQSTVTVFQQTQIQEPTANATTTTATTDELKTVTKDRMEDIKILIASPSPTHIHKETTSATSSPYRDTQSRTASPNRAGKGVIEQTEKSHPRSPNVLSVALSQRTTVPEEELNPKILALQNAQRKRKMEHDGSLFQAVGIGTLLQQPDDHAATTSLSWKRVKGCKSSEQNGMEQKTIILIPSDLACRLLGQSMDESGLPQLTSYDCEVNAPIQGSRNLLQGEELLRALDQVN
Chain of Heat shock factor protein 1 (Homo sapiens) (Q00613 whole entry, looked up, the tested form may be a part): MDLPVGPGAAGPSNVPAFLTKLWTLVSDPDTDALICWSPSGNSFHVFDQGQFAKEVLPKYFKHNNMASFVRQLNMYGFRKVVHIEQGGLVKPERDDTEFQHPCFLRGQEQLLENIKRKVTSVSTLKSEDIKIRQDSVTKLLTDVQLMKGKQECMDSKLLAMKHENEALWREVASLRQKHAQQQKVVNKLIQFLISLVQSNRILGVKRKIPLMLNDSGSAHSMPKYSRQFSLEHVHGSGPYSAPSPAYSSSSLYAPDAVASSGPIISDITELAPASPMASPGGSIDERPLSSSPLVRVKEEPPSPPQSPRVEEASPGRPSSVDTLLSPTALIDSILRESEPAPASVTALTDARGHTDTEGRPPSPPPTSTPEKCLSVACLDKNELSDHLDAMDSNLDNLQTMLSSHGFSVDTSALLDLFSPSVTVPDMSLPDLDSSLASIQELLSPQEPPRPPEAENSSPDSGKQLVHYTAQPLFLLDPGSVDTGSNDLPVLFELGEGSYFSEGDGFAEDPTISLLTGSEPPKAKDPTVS
Chain of Bile acid receptor (Homo sapiens) (Q96RI1 whole entry, looked up): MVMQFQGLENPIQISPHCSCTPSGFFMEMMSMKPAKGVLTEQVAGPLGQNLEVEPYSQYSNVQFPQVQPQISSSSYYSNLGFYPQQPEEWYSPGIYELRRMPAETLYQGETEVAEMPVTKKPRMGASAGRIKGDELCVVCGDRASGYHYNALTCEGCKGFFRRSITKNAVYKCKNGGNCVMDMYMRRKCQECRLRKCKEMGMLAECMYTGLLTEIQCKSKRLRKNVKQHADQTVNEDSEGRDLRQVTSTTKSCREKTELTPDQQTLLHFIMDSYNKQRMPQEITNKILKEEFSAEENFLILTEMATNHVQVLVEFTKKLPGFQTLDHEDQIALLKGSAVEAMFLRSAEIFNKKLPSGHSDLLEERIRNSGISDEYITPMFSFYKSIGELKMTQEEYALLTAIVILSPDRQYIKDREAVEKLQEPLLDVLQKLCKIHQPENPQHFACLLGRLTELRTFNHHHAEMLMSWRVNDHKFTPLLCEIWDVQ
Chain of Hepatocyte nuclear factor 6 (Homo sapiens) (Q9UBC0 whole entry, looked up, the tested form may be a part): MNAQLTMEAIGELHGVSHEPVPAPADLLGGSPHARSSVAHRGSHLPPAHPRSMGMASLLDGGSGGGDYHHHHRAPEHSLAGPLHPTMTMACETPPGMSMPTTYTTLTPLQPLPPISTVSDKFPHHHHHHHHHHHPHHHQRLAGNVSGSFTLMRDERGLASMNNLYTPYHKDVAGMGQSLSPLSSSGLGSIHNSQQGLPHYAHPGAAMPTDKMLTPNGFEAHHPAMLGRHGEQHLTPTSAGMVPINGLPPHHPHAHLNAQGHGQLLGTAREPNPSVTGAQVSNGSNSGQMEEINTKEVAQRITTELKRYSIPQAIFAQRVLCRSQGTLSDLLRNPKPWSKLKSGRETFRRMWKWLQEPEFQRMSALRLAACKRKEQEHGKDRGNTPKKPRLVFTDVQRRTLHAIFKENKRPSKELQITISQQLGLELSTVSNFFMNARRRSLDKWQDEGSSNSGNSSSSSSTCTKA

SMILES	outcome [1]	outcome [2]	outcome [3]	outcome [4]	outcome [5]	outcome [6]	outcome [7]	outcome [8]	outcome [9]	outcome [10]	AC50 [6]	AC50 [3]	AC50 [8]	AC50 [9]	AC50 [1]	AC50 [2]	AC50 [10]
C1CCSC1	inactive	inactive	inactive	inactive	inactive	inactive	inactive	inactive	inactive								
[Cl][Eu]([Cl])[Cl]	inactive	inactive		inactive	inactive	inactive	inactive	inactive	inactive	inactive							
CCCCCCCCCCCCC	inactive	inactive		inactive	inactive	inactive	inactive	inactive	inactive	inactive							
CCCCc1ccc(Cl)cc1	inactive	inactive	inactive	inactive	inactive	inactive	inactive	inactive	inactive								
CC(CC=O)CC(C)(C)C (stereo not given)	inactive	inactive	inactive	inactive	inactive	inactive	inactive	inactive	inactive								
Clc1cccnc1	inactive	inactive	inactive	inactive	inactive	inactive	inactive	inactive	inactive								
Cc1cc(=O)[nH]c(=O)[nH]1	inactive	inactive			inactive	inactive	inactive	inactive	inactive	inactive							
CC(C)=CCCC(C)=CC#N	inactive	inactive	inactive	inactive	inactive	inactive	inactive	inactive	inactive								
COc1nccnc1CC(C)C	inactive	inactive		inactive	inactive		inactive	inactive	inactive	inactive							
C=CCNCC=C	inactive	inactive		inactive	inactive		inactive	inactive	inactive	inactive	28.3 µM (active)						
C=C(C)C1CC=C(C)C(OC(C)=O)C1 (stereo not given)	inactive	inactive	inactive	inactive	inactive	inactive	inactive	inactive	inactive								
CC(=O)c1ccccc1O	inactive	inactive	inactive	inactive	inactive	inactive	inactive	inactive	inactive								
CCC1COC(=O)O1 (stereo not given)	inactive	inactive			inactive	inactive	inactive	inactive	inactive	inactive							
C=C(C)C(=O)OCC(O)COc1ccc(C(C)(C)c2ccc(OCC(O)COC(=O)C(=C)C)cc2)cc1 (stereo not given)	inactive	inactive		inactive	inactive		inactive				31.1 µM (active)	27 µM (active)	46.9 µM (active)	52.7 µM (active)			
CCCCNC(=S)NCCCC	inactive	inactive		inactive	inactive	inactive	inactive	inactive	inactive	inactive							
CC(C)(C)NC(=O)[C@H]1CC[C@H]2[C@@H]3CC[C@H]4NC(=O)C=C[C@]4(C)[C@H]3CC[C@]12C	inactive	inactive		inactive	inactive		inactive	inactive		inactive				68.3 µM (active)			
[Cl][Sc]([Cl])[Cl]	inactive	inactive	inactive	inactive	inactive	inactive	inactive	inactive	inactive								
O=C(O)c1cc(O)c2ccccc2c1O				inactive	inactive		inactive	inactive	inactive		48.9 µM (active)				33.4 µM (active)	33.4 µM (active)	21.8 µM (active)
CCCCC/C=C\C/C=C\CCCCCCCC(=O)O	inactive		inactive	inactive	inactive		inactive				26.6 µM (active)		150 µM (active)	149 µM (active)		76.3 µM (active)	
c1ccc2sc(SSN3CCOCC3)nc2c1			inactive	inactive	inactive		inactive				32.2 µM (active)		69.6 µM (active)	123 µM (active)	79.4 µM (active)	105 µM (active)	
Cc1ccccc1CCO	inactive	inactive	inactive	inactive	inactive	inactive	inactive	inactive	inactive								
Cc1noc(NS(=O)(=O)c2ccc(N)cc2)c1C	inactive	inactive	inactive	inactive	inactive	inactive	inactive	inactive	inactive								
CCC(C)N (stereo not given)	inactive	inactive		inactive	inactive		inactive	inactive	inactive	inactive							
CC(C)[N+](C)(CCOC(=O)C1c2ccccc2Oc2ccccc21)C(C)C	inactive	inactive		inactive	inactive		inactive	inactive	inactive	inactive							
CC(C)(CO)COC(=O)C(C)(C)CO	inactive	inactive			inactive	inactive	inactive	inactive	inactive	inactive							
CCCCCCCCCCCCCc1ccccc1	inactive	inactive		inactive	inactive	inactive	inactive	inactive	inactive	inactive							
CCCC/C=C/C=C\C=O				inactive	inactive	inactive	inactive					100 µM (active)	157 µM (active)	100 µM (active)	128 µM (active)	71.6 µM (active)	
C=CC(=O)OCCCCCCCC(C)C	inactive		inactive	inactive	inactive		inactive	inactive	inactive		71.8 µM (active)					91.4 µM (active)	
